# Measurements reported in the supplement of paper PMC9262897, “Low-cost anti-mycobacterial drug discovery using engineered E. coli” (Nature Communications, 2022).
# Counter-ions that a name gives are not always drawn. ± gives the standard deviation of the averaged measurements.
# Key:
# Assay in all cases: growth (OD600 after 10 h); higher = more growth (less inhibition)
# [1] = test system: E. coli TESEC Alr+ wild-type control; details: compound 0.1 mM; raw OD600 reference: median of DMSO wells 0.241, cell-free background 0.041
# Description: (§1)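 TESEC Mtb Alr E. coli, or the Alr+ wild-type control, in 384-well plates with Prestwick library compounds at 0.1 mM and 1% DMSO, across arabinose induction levels of 1E3 to 1E7 nM. Growth is read as OD600 after 10 h at 37 °C in triplicate biological replicates.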
# [2] = test system: E. coli TESEC Mtb Alr; details: compound 0.1 mM
# Description: as §1
# [3] = test system: E. coli TESEC Mtb Asd; details: compound 0.1 mM
# Description: (§2)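 TESEC E. coli strains in which the native enzyme is deleted and replaced by arabinose-inducible Mtb Asd, DapB, CysH or TrpD, each grown in its selective medium. Strains were screened against the Prestwick library at 0.1 mM and 1% DMSO in 384-well format at low and high arabinose induction. Growth is read as OD600 after 10 h in triplicate.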
# [4] = test system: E. coli TESEC Mtb DapB; details: compound 0.1 mM
# Description: as §2
# [5] = test system: E. coli TESEC Mtb Alr; details: compound 0.1 mM; remark: listed apart in the source
# Description: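 TESEC Mtb Alr E. coli (ΔaraC ΔtolC ΔentC Δalr ΔdadX, arabinose-inducible Mtb Alr) or the Alr+ wild-type control strain, grown in defined M9-fructose medium without D-alanine in 96-well plates with Prestwick library compounds at 0.1 mM and 1% DMSO. Low Alr induction is 0.1 µM arabinose and high induction is 10 mM arabinose.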
# [6] = arabinose 1000 nM, raw OD600 reference: median of DMSO wells 0.294, cell-free background 0.041
# [7] = arabinose 10000 nM, raw OD600 reference: median of DMSO wells 0.264, cell-free background 0.041
# [8] = arabinose 100000 nM, raw OD600 reference: median of DMSO wells 0.201, cell-free background 0.041
# [9] = arabinose 1000000 nM, raw OD600 reference: median of DMSO wells 0.193, cell-free background 0.041
# [10] = arabinose 10000000 nM, raw OD600 reference: median of DMSO wells 0.146, cell-free background 0.041
# [11] = arabinose induction (level): High, raw OD600 reference: median of DMSO wells 0.331, cell-free background 0.041
# [12] = arabinose induction (level): Low, raw OD600 reference: median of DMSO wells 0.417, cell-free background 0.041
# [13] = arabinose induction (level): High, raw OD600 reference: median of DMSO wells […], cell-free background 0.041
# [14] = arabinose induction (level): Low, raw OD600 reference: median of DMSO wells 0.227, cell-free background 0.041
# [15] = arabinose 100 nM, raw OD600 reference: median of DMSO wells 0.413, cell-free background 0.052
# [16] = arabinose 10000000 nM, raw OD600 reference: median of DMSO wells […], cell-free background 0.052
Structure (SMILES),growth [1],"growth [2, 6]","growth [2, 7]","growth [2, 8]","growth [2, 9]","growth [2, 10]","growth [3, 11]","growth [3, 12]","growth [4, 13]","growth [4, 14]","growth [5, 15]","growth [5, 16]"
"O=C1C(O)=C(O)C(=O)C(O)=C1O [Tetrahydroxy-1,4-quinone hydrate]",0.231 ± 0.0052,0.29 ± 0.02,0.275 ± 0.0064,0.19 ± 0.018,0.1568 ± 0.0015,0.142 ± 0.0053,0.349 ± 0.089,0.427 ± 0.082,0.206 ± 0.021,0.226 ± 0.0024,0.399 ± 0.012,0.333 ± 0.0084
COc1cnc(NS(=O)(=O)c2ccc(N)cc2)nc1 [Sulfameter],0.242 ± 0.0095,0.283 ± 0.0042,0.239 ± 0.011,0.218 ± 0.029,0.158 ± 0.0061,0.143 ± 0.0066,0.442 ± 0.039,0.399 ± 0.024,0.207 ± 0.027,0.243 ± 0.0072,0.407 ± 0.021,0.336 ± 0.0042
CC(CN(C)C)CN1c2ccccc2Sc2ccccc21 (stereo not drawn) [Trimeprazine tartrate],0.184 ± 0.019,0.221 ± 0.019,0.255 ± 0.0092,0.189 ± 0.012,0.129 ± 0.0014,0.168 ± 0.0079,0.175 ± 0.028,0.323 ± 0.07,0.192 ± 0.0094,0.231 ± 0.019,0.392 ± 0.0092,0.298 ± 0.018
CCN(Cc1ccncc1)C(=O)C(CO)c1ccccc1 (stereo not drawn) [Tropicamide],0.24 ± 0.0069,0.308 ± 0.02,0.266 ± 0.0032,0.212 ± 0.027,0.174 ± 0.0051,0.158 ± 0.0048,0.289 ± 0.021,0.416 ± 0.022,0.19 ± 0.0057,0.249 ± 0.054,0.413 ± 0.013,0.33 ± 0.0058
CC(=O)c1ccc2c(c1)N(CCCN1CCC(CCO)CC1)c1ccccc1S2 [Piperacetazine],0.161 ± 0.0078,0.183 ± 0.0095,0.276 ± 0.015,0.222 ± 0.0061,0.115 ± 0.0049,0.133 ± 0.0052,0.175 ± 0.0042,0.222 ± 0.015,0.203 ± 0.016,0.243 ± 0.023,0.3984 ± 0.0027,0.27 ± 0.039
CN(C)CCC(c1ccc(Cl)cc1)c1ccccn1 (stereo not drawn) [Chlorpheniramine maleate],0.22 ± 0.0024,0.264 ± 0.022,0.259 ± 0.0028,0.18 ± 0.018,0.162 ± 0.0019,0.135 ± 0.0055,0.291 ± 0.091,0.399 ± 0.061,0.187 ± 0.012,0.23 ± 0.0095,0.4277 ± 0.0018,0.325 ± 0.01
CCC1NC(=O)c2cc(S(N)(=O)=O)c(Cl)cc2N1 (stereo not drawn) [Quinethazone],0.248 ± 0.0085,0.281 ± 0.0094,0.266 ± 0.0054,0.219 ± 0.0029,0.199 ± 0.0047,0.13 ± 0.0037,0.419 ± 0.029,0.445 ± 0.051,0.212 ± 0.021,0.238 ± 0.047,0.415 ± 0.006,0.354 ± 0.022
CCc1oc2ccccc2c1C(=O)c1cc(Br)c(O)c(Br)c1 [Benzbromarone],0.0407 ± 0.001,0.0448 ± 0.0076,0.0403 ± 0.00069,0.0421 ± 0.0019,0.03953 ± 0.00015,0.047 ± 0.0017,0.0473 ± 0.0012,0.0482 ± 0.002,0.0504 ± 0.0016,0.0491 ± 0.001,0.0588 ± 0.0027,0.0513 ± 0.0023
CCCOc1cc(N)ccc1C(=O)OCCN(CC)CC [Propoxycaine hydrochloride],0.229 ± 0.005,0.289 ± 0.0076,0.274 ± 0.01,0.199 ± 0.034,0.22 ± 0.011,0.138 ± 0.0039,0.36 ± 0.085,0.376 ± 0.079,0.225 ± 0.0078,0.22 ± 0.017,0.41 ± 0.0052,0.361 ± 0.015
